PubChem BioAssay (Tox21)
Records with an inconclusive call do not appear. A call without a number means that no potency is given here. Calls of active or inactive are those of the source. The call rests on the fitted dose curve; in most records, active means well fitted cell-killing curve with a large enough effect in the repeat runs; inconclusive means weak or mixed curves, or effect the other way; inactive means flat fitted curve, though single readings scatter.

Experiment: qHTS assay to identify small molecule antagonists of the constitutive androstane receptor (CAR) signaling pathway - cell viability counter screen (AID 1224837); further: nearly all actives have a fitted effect of over 45% in size
Details: HepG2-CYP2B6-hCAR viability, CellTiter-Fluor, 23 h, co-treated with 50 nM CITCO; series mostly up to 92.4 µM
Text: National Center for Advancing Translational Sciences [NCATS]
NIH Chemical Genomics Center [NCGC]
U.S. Environmental Protection Agency [EPA]
National Institutes of Environmental Health Sciences [NIEHS]
National Toxicology Program [NTP]
U.S. Food and Drug Administration [FDA]
The constitutive androstane receptor (CAR) is a nuclear receptor which regulates multiple drug metabolizing enzymes (DMEs) and transporters. Activating CAR will generally increase the transcription and subsequent translation of CYP2B6 and CYP3A4. These two DMEs represent about 50% of the drug metabolizing potential in the body. When CAR is deactivated, the metabolizing potential in the body will decrease, subsequently increasing the toxicity in the body or lowering the therapeutic potential of a pro-drug. Recently, there have also been studies performed indicating CARs role in energy metabolism and cancer therapy. Therefore, inhibiting CARs activity could have a potential effect on diabetes and cancer. Identifying environmental toxins and compounds which modulate CAR, through the use of the Tox21 10K compound collection, will be an important step in determining the toxicity and potential therapeutic effects these factors will have on the human body. To differentiate true CAR antagonists from cytotoxic substances, the assay is multiplexed with a cell viability assay.
Tox21 Assay Protocol Summary:
A double-stable (hCAR and CYP2B6-2.2kb) transfected cell line, derived from human hepatoma (HepG2) cells, was utilized for the duration of the quantitative high-throughput screens. The HepG2-CYP2B6-hCAR cells were dispensed at 2500 cells/4 uL/well in 1536-well white solid bottom plates using a Multidrop Combi. After the assay plates were incubated at 37 C/5% CO2 for 4 hrs, 23 nL of compounds at 15 concentrations (from 5-48 columns) or positive control (from 1 to 4 columns) were transferred to the assay plates using a Pintool station. One uL of CITCO (final concentration = 50 nM) was added, using a Flying Reagent Dispenser, inside each well. After a 23 hr incubation period at 37 C/5% CO2, 1 uL of CellTiter-Fluor reagent was added into each well of the assay plates using a Flying Reagent Dispenser. The fluorescence intensity in the plates was then measured using a ViewLux plate reader.
Potency means the concentration at half of the fitted maximal effect.

SMILES | Potency
CN | inactive
O=[N+]([O-])C(Br)Br | inactive
CC1CCCC1 | inactive
C=CC(=O)[O][Sn]([CH2]CCC)([CH2]CCC)[CH2]CCC | 1.93 µM (active)
C1=CCC=C1 | inactive
O=S(=O)(NS(=O)(=O)C(F)(F)F)C(F)(F)F | 30.5 µM (active)
CC(C)C(Nc1ccc(C(F)(F)F)cc1Cl)C(=O)OC(C#N)c1cccc(Oc2ccccc2)c1 (stereo not given) | inactive
Clc1ccc(C(c2ccc(Cl)cc2)C(Cl)Cl)cc1 | inactive
O=C(N[C@H]1N=C(c2ccccc2F)c2cccc3c2N(CC3)C1=O)c1cc2ccccc2[nH]1 | inactive
CCOP(=O)(Sc1ccccc1)Sc1ccccc1 | inactive
O=C(NC(=O)c1ccccc1Cl)Nc1ccc(OC(F)(F)F)cc1 | inactive
CC(C)Br | inactive
Nc1ccc(Cl)cc1C(=O)c1ccccc1F | inactive
CC(O)C(=O)[O][Hg][c]1ccccc1 (stereo not given) | 4.86 µM (active)
CN1[C@@H]2CC[C@H]1CC(O)C2 (stereo not given in full) | inactive
CCCCON=O | inactive
COC(=O)N(OC)c1ccccc1COc1ccn(-c2ccc(Cl)cc2)n1 | inactive
CCN(CC)CCN1C(=O)CN=C(c2ccccc2F)c2cc(Cl)ccc21 | inactive
C[C@H]1[C@H](c2ccc(Cl)cc2)SC(=O)N1C(=O)NC1CCCCC1 | inactive
CCCCc1ccccc1 | inactive

SMILES | Potency
Cc1cccc(Cc2cnc[nH]2)c1C | inactive
CCCCC(CC)COC(=O)c1ccccc1C(=O)OCC(CC)CCCC (stereo not given) | inactive
O=[N+]([O-])[O-].[Tl+] | inactive
CCO/N=C(\CC)C1=C(O)CC(c2c(C)cc(C)cc2C)CC1=O (stereo not given) | inactive
C[C@]12CC[C@H]3[C@@H](CCC4=CC(=O)CC[C@@H]43)[C@@H]1CC[C@@H]2OC(=O)CCc1ccco1 | inactive
C#CC1(O)CCCCC1 | inactive
CCC(C)c1cccc(C(C)CC)c1O (stereo not given) | inactive
CCNS(=O)(=O)C(F)(F)C(F)(F)C(F)(F)C(F)(F)C(F)(F)C(F)(F)C(F)(F)C(F)(F)F | inactive
C=Cc1cccc(CCl)c1 | inactive
Cc1cnc2c(C(=O)O)c(Cl)ccc2c1 | inactive
O=[N+]([O-])c1ccc(Cl)c(Cl)c1Cl | inactive
CSC(C)(C)/C=N/O | inactive
CCCC[N+]1(C)CCCC1 (tested in a mixture with another compound) | inactive
Cc1cc(C2CC2)nc(Nc2ccccc2)n1 | inactive
O=P(Cl)(Cl)Cl | inactive
[C-]1=CC=CC1.[Cl][Zr+2][Cl].c1cc[cH-]c1 | inactive
O=[N+]([O-])c1ccc(CCl)cc1 | inactive
CCC[CH2][Sn]([CH2]CCC)([CH2]CCC)[O][Sn]([CH2]CCC)([CH2]CCC)[CH2]CCC | 0.947 µM (active)
c1csc(-c2ccc(-c3cccs3)s2)c1 | inactive
Clc1ccc(C(Cl)(Cl)Cl)cc1Cl | inactive
